From PubChem BioAssay (NCI)
Compounds without any hit were thinned out: in the full panel of roughly 83,000, 20% have a hit.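 Percent growth is the endpoint: 0 to 100 indicates growth inhibition (40 means 60% inhibition), 0 means no net growth, and negative values indicate cell death.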 Unmarked numbers belong to inactive results. Calls of active or inactive are those of the source. The calls were made as follows: active = growth percent below 10; inactive = the rest.

Test system: IGROV1 ovarian
Assay: NCI-60 one-dose screen, 48 h (100 = growth as untreated, 0 = no growth, -100 = all killed)
Settings: 10 µM unless noted

Compound	growth
CCOC(=O)C1=C(C)NC(SCc2nnc(-c3ccc(Cl)cc3)o2)=NC1c1ccc(Cl)cc1 (stereo unspecified)	62.3%
O=Cc1ccc2nc(C(Cl)(Cl)Cl)ccc2c1	93.1%
CCCc1n(Cc2ccc3ccccc3c2)c2ccccc2[n+]1Cc1ccc2ccccc2c1	-64.8% (active)
CC(CN1CCN(CCOCCO)CC1)CN1c2ccccc2Sc2ccc(Cl)cc21 (stereo unspecified)	60.1%
Clc1ccc(Nc2ncnc3c2sc2ncccc23)c(Cl)c1	70.4%
COc1ccc(/C=C(/C(=O)N2CCN(c3ccccc3)CC2)c2cc(OC)c(OC)c(OC)c2)cc1O	32.2%
C#CCNC(=S)N/N=C(\C)c1ccccn1	5.45% (active)
CC(C)NC(=O)OCC#CCOC(=O)NC(C)C	90.6%
Cc1cc(C)c2c(n1)sc1c(Nc3ccc(Cl)cc3Cl)ncnc12	69.5%
CCCCn1cnc(-c2cc(-c3ccccc3)cc(C(F)(F)F)c2)n1	103%
O=C1c2ccccc2C(=O)c2c1oc1ccc3ccccc3c21	80.2%
COC1=CC(c2ccc[nH]2)=N/C1=C\c1[nH]c(C)c(C(=O)CCCCCCCCC(=O)O[C@H]2CC[C@H]3C4CCc5cc(O)ccc5C4CC[C@]23C)c1C (stereo partly specified)	22.7%
CCSc1ccc([C@@H]2[C@@H](N)C(=O)N2c2cc(OC)c(OC)c(OC)c2)cc1	47.9%
COc1ccc2[nH]cc(C(c3ccc(Cl)cc3)N3CCCC3)c2c1 (stereo unspecified)	83.2%
Oc1[nH]c2ccc(Cl)cc2c1/C=c1/ccc2c(c1)N=C(c1ccc(F)cc1)N=2	5.76% (active)
COc1cc(-c2csc(NC(=O)Nc3cccc(C(F)(F)F)c3)n2)cc(OC)c1OC	59.6%
O=C(Cc1ccc(Nc2ccnc(C(F)(F)F)c2)cc1)N/N=C/c1ccccc1O	18.8%
COc1ccc2nc(C)cc(Nc3ccccc3O)c2c1	44.9%
C[C@]12CCc3nc(Nc4ccc(O)cc4)sc3C1=CC[C@@H]1[C@@H]2CC[C@]2(C)/C(=N/NC(N)=S)CC[C@@H]12	-61.2% (active)

Compound	growth
CN(C)CCOc1nc2c3cccnc3cc(-c3cccc(Cl)c3)c2c2ncccc12	30.9%
Oc1[nH]c2ccccc2c1/C=c1/ccc2c(c1)N=C(c1ccc(C(F)(F)F)cc1)N=2	41.3%
COc1ccc(/C(=C\c2ccc3c(c2)OCO3)C(=O)Nc2nc3ccc(F)cc3s2)cc1OC	95.8%
O=C(Nc1ccccc1Cl)Oc1ccc2ccccc2c1	77.9%
Nc1nc2c(c3ncccc13)C(c1ccccc1)Cc1ncccc1-2 (stereo unspecified)	63.3%
COc1ccccc1NC(=O)OCC12COCN1COC2	109%
COc1cc2c(cc1C)NC(=O)/C2=C\c1c[nH]c2ccccc12	-6.11% (active)
C=C(C)[C@@H]1CC[C@]2(C)[C@H](CC=C3[C@@H]4C[C@](C)(C(=O)N5CCN(C)CC5)CC[C@]4(C)CC[C@]32C)[C@@]1(C)CCC#N	76.4%
COc1ccc(NC(=O)/C=C/c2ccc(Cl)c(Cl)c2)cn1	67.8%
CC(C)c1[nH]ncc1-c1nc2ccc3[nH]ncc3c2c2c1CCCC2	21.9%
COc1ccc(NC(=O)c2ccc(C(F)(F)F)nc2Nc2ccc(Cl)cc2C)cc1Cl	27%
NCCCOc1cc2ccccc2cc1C(=O)NCCCOc1cc2ccccc2cc1C(=O)Nc1ccc(Cl)cc1O	-31.6% (active)
C/C=C(\C)C(C(=O)NC1CCCCC1)N(C(=O)C1CCc2cc(F)ccc2O1)c1ccc([N+](=O)[O-])cc1 (stereo unspecified)	85.8%
O=C(Cn1nncc1CN1C(=O)CSC1=O)Nc1ccc(F)cc1	102%
CCC(C)C1NC(=O)c2nc(oc2-c2ccccc2)-c2csc(n2)-c2csc(n2)-c2nc(oc2C)-c2coc(n2)CNC(=O)C(C(C)CC)NC1=O (stereo unspecified)	-71.5% (active)
C=CCn1c(C)nc2cc(Nc3nc(N4CCCC4)nc4nc[nH]c34)ccc21	55.8%
Clc1ccc(Nc2ncnc3c2sc2ncccc23)cc1	66.2%
Cc1ccc(NC(=O)c2nc(S(C)(=O)=O)oc2-c2ccc(F)cc2)cc1Nc1ccc2ncn(C)c(=O)c2c1	61.4%
CCCCNCC(O)c1cc(-c2ccc(C(F)(F)F)cc2)nc(-c2ccc(C(F)(F)F)cc2)c1 (stereo unspecified)	-59.7% (active)

Test system: OVCAR-3 ovarian
Assay: as above
Settings: 10 µM unless noted

Compound	growth
CCOC(=O)C1=C(C)NC(SCc2nnc(-c3ccc(Cl)cc3)o2)=NC1c1ccc(Cl)cc1 (stereo unspecified)	70.8%
O=Cc1ccc2nc(C(Cl)(Cl)Cl)ccc2c1	103%
CCCc1n(Cc2ccc3ccccc3c2)c2ccccc2[n+]1Cc1ccc2ccccc2c1	-76.8% (active)
CC(CN1CCN(CCOCCO)CC1)CN1c2ccccc2Sc2ccc(Cl)cc21 (stereo unspecified)	67%
Clc1ccc(Nc2ncnc3c2sc2ncccc23)c(Cl)c1	55.5%
COc1ccc(/C=C(/C(=O)N2CCN(c3ccccc3)CC2)c2cc(OC)c(OC)c(OC)c2)cc1O	-33.1% (active)
C#CCNC(=S)N/N=C(\C)c1ccccn1	16.6%
CC(C)NC(=O)OCC#CCOC(=O)NC(C)C	108%
Cc1cc(C)c2c(n1)sc1c(Nc3ccc(Cl)cc3Cl)ncnc12	57.3%
CCCCn1cnc(-c2cc(-c3ccccc3)cc(C(F)(F)F)c2)n1	103%
O=C1c2ccccc2C(=O)c2c1oc1ccc3ccccc3c21	39.4%
COC1=CC(c2ccc[nH]2)=N/C1=C\c1[nH]c(C)c(C(=O)CCCCCCCCC(=O)O[C@H]2CC[C@H]3C4CCc5cc(O)ccc5C4CC[C@]23C)c1C (stereo partly specified)	13.7%
CCSc1ccc([C@@H]2[C@@H](N)C(=O)N2c2cc(OC)c(OC)c(OC)c2)cc1	-23.8% (active)
COc1ccc2[nH]cc(C(c3ccc(Cl)cc3)N3CCCC3)c2c1 (stereo unspecified)	99.5%
Oc1[nH]c2ccc(Cl)cc2c1/C=c1/ccc2c(c1)N=C(c1ccc(F)cc1)N=2	72%
COc1cc(-c2csc(NC(=O)Nc3cccc(C(F)(F)F)c3)n2)cc(OC)c1OC	37.7%
O=C(Cc1ccc(Nc2ccnc(C(F)(F)F)c2)cc1)N/N=C/c1ccccc1O	40.8%
COc1ccc2nc(C)cc(Nc3ccccc3O)c2c1	-35.5% (active)
C[C@]12CCc3nc(Nc4ccc(O)cc4)sc3C1=CC[C@@H]1[C@@H]2CC[C@]2(C)/C(=N/NC(N)=S)CC[C@@H]12	-68.8% (active)

Compound	growth
CN(C)CCOc1nc2c3cccnc3cc(-c3cccc(Cl)c3)c2c2ncccc12	17.8%
Oc1[nH]c2ccccc2c1/C=c1/ccc2c(c1)N=C(c1ccc(C(F)(F)F)cc1)N=2	25.8%
COc1ccc(/C(=C\c2ccc3c(c2)OCO3)C(=O)Nc2nc3ccc(F)cc3s2)cc1OC	90.7%
O=C(Nc1ccccc1Cl)Oc1ccc2ccccc2c1	96.6%
Nc1nc2c(c3ncccc13)C(c1ccccc1)Cc1ncccc1-2 (stereo unspecified)	62.2%
COc1ccccc1NC(=O)OCC12COCN1COC2	116%
COc1cc2c(cc1C)NC(=O)/C2=C\c1c[nH]c2ccccc12	65.9%
C=C(C)[C@@H]1CC[C@]2(C)[C@H](CC=C3[C@@H]4C[C@](C)(C(=O)N5CCN(C)CC5)CC[C@]4(C)CC[C@]32C)[C@@]1(C)CCC#N	55.3%
COc1ccc(NC(=O)/C=C/c2ccc(Cl)c(Cl)c2)cn1	96.6%
CC(C)c1[nH]ncc1-c1nc2ccc3[nH]ncc3c2c2c1CCCC2	46.8%
COc1ccc(NC(=O)c2ccc(C(F)(F)F)nc2Nc2ccc(Cl)cc2C)cc1Cl	15.5%
NCCCOc1cc2ccccc2cc1C(=O)NCCCOc1cc2ccccc2cc1C(=O)Nc1ccc(Cl)cc1O	-31.2% (active)
C/C=C(\C)C(C(=O)NC1CCCCC1)N(C(=O)C1CCc2cc(F)ccc2O1)c1ccc([N+](=O)[O-])cc1 (stereo unspecified)	89.4%
O=C(Cn1nncc1CN1C(=O)CSC1=O)Nc1ccc(F)cc1	107%
CCC(C)C1NC(=O)c2nc(oc2-c2ccccc2)-c2csc(n2)-c2csc(n2)-c2nc(oc2C)-c2coc(n2)CNC(=O)C(C(C)CC)NC1=O (stereo unspecified)	-88% (active)
C=CCn1c(C)nc2cc(Nc3nc(N4CCCC4)nc4nc[nH]c34)ccc21	-11.3% (active)
Clc1ccc(Nc2ncnc3c2sc2ncccc23)cc1	56.6%
Cc1ccc(NC(=O)c2nc(S(C)(=O)=O)oc2-c2ccc(F)cc2)cc1Nc1ccc2ncn(C)c(=O)c2c1	-58.5% (active)
CCCCNCC(O)c1cc(-c2ccc(C(F)(F)F)cc2)nc(-c2ccc(C(F)(F)F)cc2)c1 (stereo unspecified)	-90.8% (active)
